Screening data (PubChem)
HT1080NT lethal: kills 2HG-producing HT-1080-NT fibrosarcoma cells; HT-1080-NT fibrosarcoma viability, CellTiter-Glo ATP luminescence, 48 h; Potency, µM (series often up to 46.1 µM), inactives show top-dose activity, negative = less viability, usual class: cytotoxic; actives 1.6% (n = 360,000); AID 686970;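 also: NT is the 2HG producing partner of a matched IDH1 knockdown line; potency is read from the fitted curve at half-maximal effect; 0% = DMSO-treated cells and -100% = media-only wells without cells; nearly all actives have a fitted effect of over 55% in size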
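Fibrosarcoma NT cells, 750 per well in 5% FBS RPMI, were exposed to compound for 48 hours. Viability: CellTiter-Glo luminescence.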
IL1B secr inh: inhibitors of inflammasome signaling (IL-1 beta secretion). THP-1 LPS/ATP IL-1B secretion, AlphaLISA, 16 h; stronger effect = lower value. activity change, % at 57.5 µM. actives 4.7% (n = 360,000). AID 743279; in the data active = activity change below about -50%; inconclusive = mostly about -30% to -49%
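Secreted IL-1B measured by AlphaLISA bead assay after 16 h compound exposure of THP-1 cells; compounds (final up to 57.5 uM) added 1 h before LPS (250 ng/mL) and ATP (1.25 mM) stimulation; lower signal means less secretion.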
HT1080 IDH1KD tx: kills HT-1080 cells with IDH1 knockdown. HT-1080 IDH1 knockdown viability, ATP luminescence, 48 h. Potency, µM (highest dose often 46.1 µM), for the others: at the top dose activity, negative = toxicity, usual class: cytotoxic. actives 2% (n = 360,000). AID 686971;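 also: potency is read from the fitted curve at half-maximal effect; 0% = DMSO wells and -100% = cell-free medium wells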
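HT-1080-IDH1KD cells (IDH1 knocked down), 750/well in RPMI with 5% FBS, treated with compound 48 h at 37 degrees C. Viability by CellTiter-Glo luminescence, normalised to DMSO and no-cell wells; concentration-response curves classed.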
DT40 TDP1 no CPT: qHTS for Inhibitors of human tyrosyl-DNA phosphodiesterase 1 (TDP1): qHTS in cells in absence of CPT; actives 15% (n = 420,000); Potency, µM (series often up to 46.2 µM), for inactives: at the highest dose activity change, negative = growth inhibition, most hits filed as inhibitors; DT40 Tdp1-/- hTDP1 cells, no CPT, ATP luminescence, 48 h; also: potency is read from the fitted curve at half-maximal effect; nearly all actives have a fitted effect of over 55% in size
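Camptothecin absent (DMSO only). Human TDP1-complemented DT40 knockout cells, 400 cells/well, 37 °C for minimum 48 hr; ATP measured via CellTiter-Glo, 30 min dark incubation, luminescence.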
TDP1 cell CPT: DT40-hTDP1 cell growth loss with CPT; chicken DT40 Tdp1-/-;hTDP1 cells + 20 nM CPT, ATP luminescence, 48 h; Potency, µM (titrated, usually from 46.2 µM), for inactives: at the top dose activity change, negative = growth inhibition, usual class: inhibitors; actives 12% (n = 420,000); also: potency is read from the fitted curve at half-maximal effect; nearly all actives have a fitted effect of over 55% in size
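Chicken DT40 Tdp1-/- cells stably complemented with human TDP1 were seeded at 400 cells/well in medium containing 20 nM camptothecin, exposed to pin-transferred compounds, and grown at 37 °C for at least 48 hr. Viability was read as ATP luminescence.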
An asterisk follows results filed as active; u = inconclusive; x = no result given. The list is not random: actives were taken first. Their share in the collection is about 19%. Unless noted, calls follow the shape of the dose curve; as a rule, active = well fitted curve in the direction sought with a large enough effect; inconclusive = small, poorly fitted or top-dose-only effect, or another doubt; inactive = no such curve, though single readings can be large; an effect the other way counts as inactive or inconclusive. Unless noted, % is scaled to controls: 0 for no effect and ±100 for the full control effect.

SMILES | HT1080NT lethal | IL1B secr inh | HT1080 IDH1KD tx | DT40 TDP1 no CPT | TDP1 cell CPT
CC1(C(=O)Nc2ccc3c(c2)OCCO3)CN(S(C)(=O)=O)CC(=O)N1C1CCCCCC1 (stereo not given) | -4.2% | -7.9 | -3.9% | -5.9% | 14.7%
CCOC(=O)c1ccc2c(c1)N(Cc1cc(C)ccc1C)C(=O)c1ccccc1S2(=O)=O | x | x | x | 16.4µM* | u
O=C(Nc1ccc(N2CCOCC2)cc1)c1ccc(Cl)c(S(=O)(=O)N2CCCCC2)c1 | -7.9% | 73.3 | 1.4% | u | u
CC(C)C(NC(=O)c1ccccc1NC(=O)C(C)(C)C)C(=O)N1CCOCC1 (stereo not given) | 2.0% | 37.5 | 0.6% | -4.2% | -1.5%
COc1ccc(-c2oc(=O)c3cc(OC)c(OC)cc3c2C(F)(F)F)cc1 | 6.9% | 7.0 | 17.8% | -18.8% | -4.4%
Cn1nnnc1SCC(=O)Nc1ccc(S(=O)(=O)N2CCOCC2)cc1 | 2.6% | -8.6 | 0.3% | 22.6% | 0.0%
Cc1ccc(C)c(NC(=S)NCCc2ccc(F)cc2)c1 | -2.2% | -66.8* | -0.5% | u | u
CC1CCCC(NC(=S)Nc2cccc(S(=O)(=O)N(C)C)c2)C1C (stereo not given) | -3.5% | 25.7 | u | 18.4µM* | u
CC(C)CC(=O)N1CC=CC[C@@H](c2ccc(Cl)cc2)N(Cc2ccc(Cl)cc2)C(=O)[C@@H]1Cc1ccccc1 | -13.0% | 17.7 | -20.0% | 13µM* | 14.6µM*
COc1ccc(/C=C/C(=O)N(CC(C)C)CC(C)C)cc1Br | 10.7% | u | 5.3% | 16.4µM* | 16.4µM*
N#CC1=C(N)SC(N)=C(C#N)C1c1ccc([N+](=O)[O-])cc1 | 0.7% | -18.1 | u | u | 14.6µM*
Cc1cc(C)c(C)c(OCC(O)CN2CCN(c3ccccn3)CC2)c1 (stereo not given) | -18.9% | 14.4 | -20.9% | -20.8% | u
Cc1ccc2nc(C3CCCN(C(=S)Nc4cccc(C)c4C)C3)[nH]c2c1 (stereo not given) | u | -6.2 | u | 18.4µM* | u
CCOc1cccc(C(=O)Nc2cccc(NC(=O)c3ccco3)c2)c1 | -9.0% | -4.2 | -12.1% | u | -28.7%
O=C(Nc1ccccc1)c1ccc(F)c(S(=O)(=O)N2CCOCC2)c1 | 6.9% | 22.4 | -8.2% | -18.8% | -24.4%
CN(C)CCCN1C(=O)C(O)=C(C(=O)c2cc3ccccc3o2)C1c1ccccc1 (stereo not given) | 8.9% | 24.1 | 10.5% | -20.2% | -0.4%
O=C(NCCc1ccc(Cl)cc1)c1ccc(Br)s1 | 10.0% | -29.4 | 12.6% | -7.9% | -13.4%
Cc1ccc(S(=O)(=O)N2CCC(=O)N([C@H](COCc3ccc(Cl)cc3)Cc3ccccc3)CC2)cc1 | 3.2% | -13.0 | -4.4% | u | u
COC(=O)c1ccccc1NC(=O)Cn1c(=O)n(-c2ccc(C)cc2)c(=O)c2ccccc21 | x | x | x | 0.92µM* | 0.82µM*
Cc1nc2cnc(N(C)C)nc2n(C2CC2)c1=O | x | x | x | 0.8% | -12.2%
COc1ccc(NC(=O)c2ccco2)cc1NC(=O)COc1ccccc1Cl | x | x | x | u | 6.51µM*
COc1ccccc1C(=O)Nc1ccc2c(c1)CN(C(=O)CSC)CC2 | 13µM* | -1.2 | 10.3µM* | u | u
COC(=O)C1=Cc2cc(OC)cc([N+](=O)[O-])c2OC1N1CCOCC1 (stereo not given) | 3.5% | -0.9 | 5.2% | 25.9µM* | u
CSc1ccccc1NC(=O)CSc1nnnn1-c1ccccc1SC | -1.9% | -4.8 | 2.2% | u | u
COc1ccccc1NC(=O)c1cc[n+](C)cc1 | 2.6% | 18.6 | 5.3% | -2.3% | -0.1%
CNC(=O)COc1ccc(S(=O)(=O)N2CCCC2)cc1 | -1.0% | 8.5 | -6.4% | u | 29.1µM*
Cc1cccc(C(=O)N2CCc3cc(CNC(=O)CSc4ccccc4)ccc32)c1 | x | x | x | -15.0% | 1.0%
CN(CC(=O)Nc1cccc(F)c1)C(=O)C1CCC(C(=O)N(C)CC(=O)Nc2cccc(F)c2)CC1 (stereo not given) | -8.8% | 3.2 | -7.5% | -10.1% | -1.6%
O=C1[C@H](Cc2ccccc2)NCC=CC[C@@H](c2ccco2)N1Cc1ccccc1 | -2.1% | -4.2 | -0.6% | u | u
